Compounds with a hit are over-represented: about 10% of the library has one in this group of screens.
Pf growth 96h = Primary qHTS for delayed death inhibitors of the malarial parasite plastid, 96 hour incubation | actives 6.9% (n = 320,000) | P. falciparum luciferase reporter growth, 96 h | Potency, µM (titrated, usually from 28.7 µM), for inactives: top-dose activity change, negative = inhibition, usual class: inhibitors; note: potency is the fitted concentration of half-maximal effect; % is set by controls: 0 for no effect and ±100 for the full control effect
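Cell-based qHTS: luciferase-tagged P. falciparum in erythrocytes (2% hematocrit, 0.05% parasitemia final) incubated with compounds for 96 hours, 37 C, 5% CO2; luciferase detection reagent then added and luminescence measured.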
Pf growth 48h = Primary qHTS for delayed death inhibitors of the malarial parasite plastid, 48 hour incubation; P. falciparum luciferase growth in erythrocytes, 48 h; Potency, µM (top dose mostly 28.7 µM), for inactives: at the highest dose activity change, negative = inhibition, hits mostly inhibitors; actives 5.9% (n = 310,000); AID 504832, 2011; note: potency is the fitted concentration of half-maximal effect; % is set by controls: 0 for no effect and ±100 for the full control effect
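First compound was added to culture medium, then infected red cells at 0.1% parasitemia and 2% hematocrit (final). After incubation at 37 C under 5% CO2, luciferase detection reagent was dispensed and light output recorded.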
NS1 inh = qHTS Assay for Inhibitors of Influenza NS1 Protein Function; Potency, µM (doses to about 46.1 µM), inactives show top-dose activity, positive = more growth; actives 0.4% (n = 270,000); AID 2326, 2010; calls by dose curve; note: potency is the fitted concentration of half-maximal effect; actives are rising curves; nearly all actives have a fitted effect of over 50% in size
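Recovery from NS1-induced slow growth read by OD600 in budding yeast switched to galactose assay medium (pH 6.0, -URA) at 1:100 dilution. Compound 23 nl per well; the matching strain lacking NS1 serves as control.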
SARS PLpro yeast-1 = qHTS of Yeast-based Assay for SARS-CoV PLP. S. cerevisiae expressing SARS-CoV PLpro, growth rescue. Potency, µM (series often up to 32.9 µM), without a hit: at the top dose activity, positive = growth rescue, hits mostly activators. actives 0.19% (n = 330,000). AID 485353, 2010; calls by dose curve; note: potency is the fitted concentration of half-maximal effect; 0% is about no effect; nearly all actives have a fitted effect of over 55% in size
SARS PLpro yeast-2 = qHTS of Yeast-based Assay for SARS-CoV PLP: Hit Validation; shares compounds with SARS PLpro yeast-1; yeast expressing SARS-CoV PLpro, growth phenotype rescue; calls only; actives 19% (n = 1,000); AID 652038, 2013; call rule not given here
Numbers without * were called inactive; i = inactive; ? = inconclusive; . = no result given; + = active, no number; [ ] = remark or other dose. Unless noted, calls come from the whole dose curve; as a rule, active = well fitted inhibition curve with a large enough effect; inconclusive = small, poorly fitted or top-dose-only effect, or another doubt; inactive = no such curve, though single readings can be large or run the other way.

SMILES	Pf growth 96h	Pf growth 48h	NS1 inh	SARS PLpro yeast-1	SARS PLpro yeast-2
Cc1ccc(C2=Nc3ccccc3S[C@@H](c3cccc([N+](=O)[O-])c3)C2)cc1	.	.	-3%	.	.
O=C(Nc1ccc(Cl)c(S(=O)(=O)N2CCCCC2)c1)c1cnccn1	?	?	.	-11%	.
CCCCNC(=O)C(=O)N/N=C/c1ccc(OCC(=O)Nc2cccc(OC)c2)c(OC)c1	-1%	17%	?	9%	.
CN1C2CCC1CC(NC(=O)c1cc(Cl)cc3[nH]cnc13)C2 (configuration not stated)	?	?	9%	-4%	.
Cc1cc(C)n(CCC(=O)N/N=C/c2ccc(O)cc2)n1	-25%	9%	-2%	-6%	.
CC(C)[C@H](NC(=O)N1CCn2c1nc1ccccc12)C(=O)NCC1CCCO1 (some centres not stated)	8%	12%	11%	-4%	.
Cc1sc2nc(CN(C(=O)NC3CCCCC3)C3CCCC3)[nH]c(=O)c2c1C	-21%	?	-12%	3.5µM*	?
CCc1nnc(NC(=O)c2cnccn2)s1	.	62%	-24%	?	i
CCCCCC(=O)Nc1ccc(Cc2ccncc2)cc1	12µM*	-19%	-16%	13µM*	i
CC1=C(C(=O)N(C)C)C(c2ccc(C)s2)NC(=S)N1 (configuration not stated)	18%	1%	.	0%	.
CCCCn1c(NCc2ccccc2O)nc2ccccc21	54%	?	-16%	2%	.
COc1ccc(C(Nc2ccccn2)c2oc(CO)cc(=O)c2O)cc1 (configuration not stated)	-5%	7%	2%	11µM*	i
Cc1ccccc1C1NC(c2ccccc2C)C([N+](=O)[O-])C(C)(C)C1[N+](=O)[O-] (configuration not stated)	?	?	5%	0%	.
Cc1nc([N+](=O)[O-])c(Sc2nc3ccc([N+](=O)[O-])cc3[nH]2)n1Cc1ccccc1	?	?	-31%	10µM*	i
CCCN(CC(=O)Nc1ccccc1C)C(=O)COc1ccc2c(c1)CCC2	-3%	?	-14%	-10%	.
CCC(C)NC(=O)C1CCC(=O)N(c2cc(OC)c(OC)c(OC)c2)C1c1ccc(OC)cc1 (configuration not stated)	?	?	-3%	1%	.
Cc1coc(C)c1C(=O)Nc1ccc2ccccc2c1	136%	65%	-18%	-12%	.
CCOc1ccc(S(=O)(=O)N(C)c2ccc(OCC(=O)NCC3CCCCC3)cc2)cc1	.	.	.	-8%	.
CC(OC(=O)c1nsc(Cl)c1Cl)C(=O)NCCc1ccccc1 (configuration not stated)	25%	26%	-41%	1%	.
Cc1ccc(C(=O)c2ccccc2C(=O)OCC(=O)N2C(C)CCCC2C)cc1 (configuration not stated)	?	?	.	2%	.
Cn1c(N)c(C(=O)COC(=O)CCc2c[nH]c3ccccc23)c(=O)n(C)c1=O	-23%	.	8%	3.5µM*	i
O=C(Nc1ccc(Cl)c(S(=O)(=O)N2CCCCC2)c1)c1ccncc1	7.4µM*	?	.	5µM*	i
CCn1c(N2CCN(S(=O)(=O)c3ccccc3C(F)(F)F)CC2)nc2ccccc21	?	?	-63%	-4%	.
COc1cccc(CN2CCN(Cc3cc4ccccc4o3)CC2CCO)c1 (configuration not stated)	-24%	-14%	20%	-1%	.
Cc1ccc(CNCC(O)(c2ccccc2)c2ccccc2)cc1	?	?	-7%	0%	.
SMILES	Pf growth 96h	Pf growth 48h	NS1 inh	SARS PLpro yeast-1	SARS PLpro yeast-2
CC1=NN(C(N)=S)C(=O)C1N=Nc1cccc(C(=O)O)c1 (configuration not stated)	125%	64%	17%	-2%	.
O=c1cc(CO)oc(C(Nc2ccccn2)c2ccccc2Cl)c1O (configuration not stated)	?	?	.	13µM*	i
Cc1cc(Cl)ccc1OCC(=O)N/N=C1\CC2C=CCC12 (configuration not stated)	-4%	12%	19%	?	i
CC(=O)c1cccc(NC(=O)CSc2ccc(-c3ccccn3)nn2)c1	?	?	-117%	?	+
CCN1C(=O)[C@H]2[C@H]3CN=C(SCC(=O)c4ccccc4)N3[C@@](C)(C(=O)OC)[C@H]2C1=O	.	.	.	.	i
Nc1nc2c(c(=O)[nH]1)N(C=O)[C@H](CNc1ccc(C(=O)N[C@@H](CCC(=O)O)C(=O)O)cc1)CN2	-1%[12.8 µM]	0%[12.8 µM]	.	.	.
CCOC(=O)N1CCN(C(=O)CSc2nc3nc(C)cc(C)n3n2)CC1	.	.	.	3%	.
Cc1cc(=O)n2nc(N3CCC(C(=O)NCc4ccccc4)CC3)sc2n1	-13%	-13%	5%	4%	.
CCOc1cc(N2CCCC2)ccc1[N+](=O)[O-]	6.6µM*	10%	-4%	?	i
O=C1NCCCC1C(=O)N/N=C/c1ccccc1 (configuration not stated)	5%	4%	-5%	?	i
Cc1cccc(NS(=O)(=O)c2c(C)[nH]c(C)c2C(=O)N2CCCC2)c1	?	21%	-4%	3%	.
Cc1onc(-c2ccccc2)c1C(=O)NC(=S)NNC(=O)c1ccc(O)cc1O	?	0%	28%	14µM*	+
COC(=O)c1c(NS(=O)(=O)c2ccc(C)cc2)sc2c1CCC(C)C2 (configuration not stated)	-16%	-13%	-3%	?	+
CC(=O)O[C@@]12CO[C@@H]1C[C@@H](O)[C@@]1(C)C(=O)[C@H](O)C3=C(C)[C@@H](OC(=O)[C@H](O)[C@@H](NC(=O)c4ccccc4)c4ccccc4)C[C@@](O)([C@@H](OC(=O)c4ccccc4)C12)C3(C)C (some centres not stated)	0.046µM*	?	-10%	?	?
Cc1cc2nc3[nH]c4c(Cl)cc(Cl)cc4c3nc2cc1C	.	.	3%	.	.
O=C(NCCc1ccccc1F)C1CCC(=O)N(Cc2ccc(Cl)cc2)C1 (configuration not stated)	122%	11%	-6%	-2%	.
COc1ccc(/C=N/NC(=O)Cc2n[nH]c(=O)[nH]c2=O)cc1	36%	8%	2%	2%	.
COc1ccc(CCNc2nc(C)nc3c2oc2ccccc23)cc1OC	-71%	.	-75%	-8%	.
COc1ccc(C2=NNC(=O)CC2)cc1	0%	6%	-6%	?	i
CCNc1nc(NC(C)C)nc(N(C#N)C(C)C(=O)N(C)C)n1 (configuration not stated)	?	?	7%	17%	.
C=CCn1c(-c2ccccc2[N+](=O)[O-])n[nH]c1=S	?	23%	7%	0%	.
O=C(CCl)Nc1ccc(Oc2cnc3ccccc3n2)cc1	0.74µM*	1.7µM*	?	10µM*	+
C#CC[N+](C)(C)CCCCCCCCCC	?	0.93µM*	-1%	3.2µM*	i
COCCNC(=S)Nc1ccc2nc(N3CCCC3)cc(C)c2c1	?	?	10%	5%	.
CC(C)(C)c1cc(C(=O)N/N=C/c2ccccc2O)n(-c2ccccc2)n1	?	?	7%	14µM*	i
CNc1nc2c(c(=O)[nH]c(=O)n2C)n1CCCc1ccccc1	31%	29%	3%	0%	.
COCCNC(=S)N/N=C(\C)c1ccc(OC)cc1	-10%	-21%	5%	22µM*	+
O=C(CSc1nnc(-c2cccnc2)s1)Nc1ccccc1	1%	19%	-9%	?	+
